According to PubChem BioAssay AID504332 (National Center for Advancing Translational Sciences (NCATS), 2011):
Hit rate of the full screen: of about 350,000 compounds, about 31,000 (8.9%) were called active. Roughly 15% stayed inconclusive and do not appear here. The sample holds actives, similar compounds and a random draw of the others, so the mix is not that of the screen. A number with no mark means an inactive call. The call rests on the fitted dose curve; in most records, active means well fitted inhibition curve with a large enough effect; inconclusive means small, poorly fitted or top-dose-only effect; inactive means no such curve, though single readings can be large or run the other way.

biological target: Histone-lysine N-methyltransferase EHMT2 (Homo sapiens) (UniProt Q96KQ7); assay: qHTS Assay for Inhibitors of Histone Lysine Methyltransferase G9a; conditions: G9a H3K9 monomethylation, AlphaScreen, 2 h; series mostly up to 59 µM; activity, negative = inhibition: at the top concentration; further: nearly all actives have a fitted effect of over 75% in size
In short: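 Using a bead-based AlphaScreen, monomethylated H3K9 product from 2 h room-temperature reactions (G9a 20 nM, peptide 500 nM, SAM 20 uM) was detected with 0.5 ug/mL rabbit anti-H3K9me1 antibody.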
On the % scale 0 is the no-effect control and ±100 the full control effect; potency means the concentration at half of the fitted maximal effect.

Histone-lysine N-methyltransferase EHMT2 (Homo sapiens), sequence (Q96KQ7 913-1193 limits assumed): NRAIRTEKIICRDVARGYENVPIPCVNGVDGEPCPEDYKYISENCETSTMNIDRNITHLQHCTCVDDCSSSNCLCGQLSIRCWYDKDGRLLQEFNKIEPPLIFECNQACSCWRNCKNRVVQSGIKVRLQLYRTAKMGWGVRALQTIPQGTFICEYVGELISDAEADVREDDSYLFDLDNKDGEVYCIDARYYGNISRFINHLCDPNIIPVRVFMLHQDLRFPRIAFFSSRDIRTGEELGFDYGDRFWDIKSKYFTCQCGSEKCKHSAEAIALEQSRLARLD

Row | SMILES | Potency | activity, negative = inhibition
1 | CCOC(=O)c1sc(=S)n2c1[nH]c(=O)c1ccc(C(=O)OC)cc12 | 7.94 µM (active) | 
2 | COc1cccc(NC(=O)c2ccccc2N(Cc2ccccc2)S(C)(=O)=O)c1 |  | 19.2% [at 0.501 µM]
3 | CCCN(CCC)C(=O)C1CCCN(c2ncnc3c2nc2n3CCCCC2)C1 (stereo not given) |  | 4.45%
4 | Cc1nc(N)nc(SCc2ccc([N+](=O)[O-])cc2)c1N |  | -1.52% [at 12.7 µM]
5 | COc1cc2nc(SCc3ccc(F)cc3)n3nc(CCn4c(C)nc5ccccc54)nc3c2cc1OC |  | -27.3%
6 | Cc1ccc(CNC(=O)CSc2c(C)cnc3c2c(=O)n(C)c(=O)n3C)cc1 |  | -1.97%
7 | Cc1cccc2c(=O)cc(CSc3ccccc3NC(=O)C(C)C)[nH]c12 |  | -21.4%
8 | Cc1noc(/C=C/c2ccco2)c1S(=O)(=O)N1CCC(C(=O)N2CCc3ccccc32)CC1 | 44.7 µM (active) | 
9 | Cc1cc(C)c(C2C3=C(Nc4c2c(C)nn4-c2ccccn2)c2ccccc2C3=O)c(C)c1 (stereo not given) | 11.2 µM (active) | 
10 | CCOC(=O)c1ccc(NC(=O)c2c(NCc3cccc(OC)c3)sc3c2CCC3)cc1 | 7.94 µM (active) | 
11 | CCC(C)N(C(=O)COC(=O)c1nc(Cl)ccc1Cl)C1CCS(=O)(=O)C1 (stereo not given) |  | -0.744% [at 0.501 µM]
12 | CCCCc1nn2c(=O)cc(COC(=O)c3ccccc3NC(=O)C(C)(C)C)nc2s1 |  | 25.7%
13 | CCN(CC)C(=O)c1nc[nH]c1C(=O)N(C)Cc1ccccc1 |  | -4.89% [at 2.33 µM]
14 | COc1ccc(Cl)cc1C(=O)NCC#N |  | -0.132% [at 12.7 µM]
15 | Cc1cc(C)nc(NC(=O)c2cccc([N+](=O)[O-])c2)c1 |  | 0.861% [at 102 µM]
16 | O=C(CN1C(=O)c2cccc3cccc(c23)C1=O)N1CCCCC1 |  | 17.3%
17 | CCCCc1cc(=O)oc2cc(C)cc(OCc3nn[nH]n3)c12 |  | 17.7%
18 | COc1ccc(-n2nnnc2CNC(=O)c2ccc3ccccc3c2)cc1 |  | -3.4% [at 102 µM]
19 | COc1ccc(S(=O)(=O)NCC(c2ccc(N(C)C)cc2)N2CCCC2)cc1 (stereo not given) |  | 0.776% [at 12.7 µM]
20 | CC1=CC(C)(C)Nc2ccc(OC(=O)C(Cc3ccccc3)N3C(=O)C4CCCCC4C3=O)cc21 (stereo not given) | 50.1 µM (active) | 

Row | SMILES | Potency | activity, negative = inhibition
21 | O=C(COC(=O)CCCN1C(=O)c2cccc3cccc(c23)C1=O)NC1CCS(=O)(=O)C1 (stereo not given) |  | 3.13% [at 102 µM]
22 | Cc1cnc(C(=O)N2CCCC(C(=O)c3ccc(C(F)(F)F)cc3)C2)cn1 (stereo not given) | 22.4 µM (active) | 
23 | CCOC(=O)N1CCN(C(=O)c2ccc3c(=O)n(CCc4ccc(OC)c(OC)c4)c(=O)[nH]c3c2)CC1 |  | -5.11% [at 102 µM]
24 | COc1ccc2cc(C3=CC(=O)C[C@H](c4ccc5c(c4)OCO5)C3)ccc2c1 |  | 7.57% [at 0.501 µM]
25 | COc1ccc(-c2nc3ccccc3o2)cc1NC(=O)c1cc([N+](=O)[O-])ccc1N1CCOCC1 |  | 3.44%
26 | COC(=O)C1=C(C)NC(=S)NC1c1ccc(OCC(=O)N2CC(C)OC(C)C2)c(OC)c1 (stereo not given) |  | -3.57% [at 12.7 µM]
27 | CC(C)CC(=O)N1CCN(Cc2cccc(Cl)c2)CC1 | 22.4 µM (active) | 
28 | Cc1nc(SCc2ccc(F)cc2)c([N+](=O)[O-])[nH]1 | 25.1 µM (active) | 
29 | CCN1C(=O)[C@@H]2[C@@H](c3ccc(-c4cccc(Cl)c4)cc3)N3CCC[C@@]3(C(=O)OC)[C@@H]2C1=O |  | 4.52% [at 2.33 µM]
30 | CCOC(=O)c1[nH]c2ccc(OC)cc2c1NC(=O)N1CCOCC1 | 50.1 µM (active) | 
31 | COc1ccc(CCN=C2SCC(=O)N2Cc2ccccc2)cc1OC |  | -8.24% [at 102 µM]
32 | O=C(OCC(=O)N1CCc2ccccc21)c1ccc([N+](=O)[O-])cc1 |  | -12.4% [at 2.33 µM]
33 | CC(C)(C)c1ccc(C(=O)Nc2ccc3c(c2)CCCN3C(=O)c2cccs2)cc1 |  | -0.495%
34 | Cc1ccc(N(Cc2cc(=O)[nH]c3ccccc23)C(=O)CCl)cc1 | 11.2 µM (active) | 
35 | CCC(CC)c1nn2cc(-c3ccccc3)nc2s1 |  | 30.5%
36 | N#Cc1ccccc1Cn1cnc2nc3c(cc2c1=O)CCCC3 |  | -5.6%
37 | COc1cc2ccccc2cc1C(=O)Nc1ccc(N2CCOCC2)cc1 |  | -2.84% [at 102 µM]
38 | Cc1nc2c(c(C)nn2-c2ccccc2)c(C)c1CCC(=O)NCCc1ccc(Cl)cc1 |  | 13.2%
39 | Cn1cc(CCC(=O)NCc2ccc3c(c2)OCO3)c2ccccc21 | 25.1 µM (active) | 
40 | COc1ccc(C(=O)Nc2ccccc2C(=O)N/N=C/c2ccccc2OC)cc1 |  | 14.1% [at 0.501 µM]

Row | SMILES | Potency | activity, negative = inhibition
41 | COc1ccccc1N1CC(C(=O)Nc2nnc(SCC(=O)NC(C)C)s2)CC1=O (stereo not given) |  | 14.1% [at 12.7 µM]
42 | O=C(CN1CCCSc2ccccc21)N1CCN(S(=O)(=O)c2ccccc2)CC1 | 56.2 µM (active) | 
43 | CC(C(=O)N(C)CC(=O)Nc1ccccc1C(F)(F)F)N1C(=O)c2ccccc2C1=O (stereo not given) |  | 8.77% [at 12.7 µM]
44 | CN(C(=O)CSc1nnc(-c2ccc(C(C)(C)C)cc2)n1C)C1CCS(=O)(=O)C1 (stereo not given) |  | 1.39% [at 12.7 µM]
45 | COc1cccc(NC(=O)CSc2nnc(-c3cccnc3)o2)c1 |  | -41.5% [at 102 µM]
46 | COCCCNC(=O)c1ccc(NC(=O)c2nsc3ccccc23)cc1 |  | 2.19%
47 | Cc1cc(C)n2nc(C(=O)OCC(=O)N(CCC#N)c3ccc(F)cc3)nc2n1 |  | 12.1% [at 0.501 µM]
48 | Cc1ccc(NC(=O)Cn2cnc3nc4c(cc3c2=O)CCCC4)cc1Cl |  | 2.05%
49 | Cc1ccc(-c2nc3cccc(C)n3c2Nc2ccc3c(c2)OCCO3)cc1 | 12.6 µM (active) | 
50 | O=C(NCc1ccccc1Cl)C(=O)NCC1CCCN1S(=O)(=O)c1cccs1 (stereo not given) |  | 1.3% [at 102 µM]
51 | Cc1nc(N2CCOCC2)c2c(C(=O)NCc3cccc(Cl)c3)c(C)oc2n1 |  | -4.17%
52 | CCN(CC)S(=O)(=O)c1ccc(N2CCOCC2)c(NC(=O)c2ccc(=O)n(C)n2)c1 |  | -4.25% [at 12.7 µM]
53 | CCOC(=O)c1c(C)[nH]c(C(=O)OCC(=O)c2ccc(OC)cc2OC)c1C |  | 4.02% [at 0.501 µM]
54 | Cc1ccccc1C(=O)NCC(c1ccco1)N1CCc2ccccc21 (stereo not given) |  | 12% [at 2.33 µM]
55 | CCOC(=O)c1c(C)[nH]c(C)c1S(=O)(=O)NCC(=O)NCc1cccc(C)c1 |  | 7.2%
56 | Cn1nnnc1SCc1cc(=O)[nH]c2ccccc12 |  | 13.3%
57 | CC(Sc1nnc(-c2cccs2)n1C1CC1)C(=O)NCC1CCCO1 (stereo not given) |  | 29.1% [at 12.7 µM]
58 | COc1ccccc1NC(=O)CSc1nc2sc3c(c2c(=O)n1-c1ccccc1)CCN(C)C3 | 39.8 µM (active) | 
59 | Cc1ccc(-c2nc(-c3cccnc3)sc2CC(=O)Nc2ccc(C)c(Cl)c2)cc1 | 8.91 µM (active) | 
60 | CCOc1cc(/C=C2\C(=N)N3N=C(C)SC3=NC2=O)ccc1OCCOc1ccccc1 |  | -11.6% [at 102 µM]
